Screening results from PubChem BioAssay.
This is a sample that favours compounds with a hit; in the whole collection about 2.4% have one here.
POLB inh = qHTS Assay for Inhibitors of DNA Polymerase Beta; P06746; Pol beta primer extension/strand displacement, fluorescence kinetic; Potency, µM (highest dose often 114 µM), inactives show at the top dose activity change, negative = inhibition, actives largely listed as inhibitors; 340,000 tested, 1.3% active; AID 485314, 2010; note: % is set by controls: 0 for no effect and ±100 for the full control effect
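Homogeneous kinetic assay of primer extension and strand displacement by 10 nM Pol beta, preincubated 15 min at room temperature with compound before 50 nM substrate (final) was added. Read at 0 and 10 min; four-parameter Hill fit.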
L3MBTL1 inh-1 = qHTS Assay for the Inhibitors of L3MBTL1. AlphaScreen L3MBTL1–H3K9me1 peptide binding. Potency, µM (series often up to 57.1 µM), inactives show top-dose activity, negative = inhibition, hits mostly inhibitors. Lethal(3)malignant brain tumor-like protein 1 (Homo sapiens), Q9Y468. 230,000 tested, 0.66% active; note: % is set by controls: 0 for no effect and ±100 for the full control effect; nearly all actives have a fitted effect of over 60% in size
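First, the protein-peptide complex forms for 30 min at room temperature (L3MBTL1 50 nM, biotinylated H3K9me1 peptide 75 nM). Next, compounds are pin-transferred and incubated 30 min. Finally, AlphaScreen beads are added and read after 30 min.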
Pol kappa inh = qHTS for Inhibitors of Polymerase Kappa | AID 588579, 2011 | Potency, µM (titrated, usually from 107 µM), for inactives: at the top dose activity, negative = inhibition, actives largely listed as inhibitors | purified Pol kappa, fluorescent DNA synthesis assay, 10 min | DNA polymerase kappa (Homo sapiens), Q9UBT6 | 400,000 tested, 0.53% active; note: % is set by controls: 0 for no effect and ±100 for the full control effect
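Fluorescent qHTS in 1536-well format: enzyme (10 nM) and compound sat 15 min at room temperature before 50 nM substrate (final) was added. Signal taken at 0 and 10 min; no-enzyme buffer wells were negative controls.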
POLI inh = qHTS for Inhibitors of Polymerase Iota. DNA polymerase iota (Homo sapiens), Q9UNA4. Pol iota fluorescent replication assay, 10 min. Potency, µM (series often up to 115 µM), inactives show top-dose activity, negative = inhibition, most hits filed as inhibitors. 390,000 tested, 1% active. AID 588590, 2011
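Fluorescent replication assay read twice, at 0 min and 10 min after adding 50 nM (final) substrate. Enzyme (10 nM) and compounds were first incubated 15 min at room temperature; enzyme-free buffer wells were negative controls.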
Pol eta inh-1 = qHTS for Inhibitors of Polymerase Eta; recombinant Pol eta, fluorescent DNA replication assay; DNA polymerase eta (Homo sapiens), Q9Y253; Potency, µM (series often up to 114 µM), for inactives: top-dose activity change, negative = inhibition, hits mostly inhibitors; 390,000 tested, 1.2% active; note: % is set by controls: 0 for no effect and ±100 for the full control effect
Target sequence (Q9Y253 whole entry, looked up): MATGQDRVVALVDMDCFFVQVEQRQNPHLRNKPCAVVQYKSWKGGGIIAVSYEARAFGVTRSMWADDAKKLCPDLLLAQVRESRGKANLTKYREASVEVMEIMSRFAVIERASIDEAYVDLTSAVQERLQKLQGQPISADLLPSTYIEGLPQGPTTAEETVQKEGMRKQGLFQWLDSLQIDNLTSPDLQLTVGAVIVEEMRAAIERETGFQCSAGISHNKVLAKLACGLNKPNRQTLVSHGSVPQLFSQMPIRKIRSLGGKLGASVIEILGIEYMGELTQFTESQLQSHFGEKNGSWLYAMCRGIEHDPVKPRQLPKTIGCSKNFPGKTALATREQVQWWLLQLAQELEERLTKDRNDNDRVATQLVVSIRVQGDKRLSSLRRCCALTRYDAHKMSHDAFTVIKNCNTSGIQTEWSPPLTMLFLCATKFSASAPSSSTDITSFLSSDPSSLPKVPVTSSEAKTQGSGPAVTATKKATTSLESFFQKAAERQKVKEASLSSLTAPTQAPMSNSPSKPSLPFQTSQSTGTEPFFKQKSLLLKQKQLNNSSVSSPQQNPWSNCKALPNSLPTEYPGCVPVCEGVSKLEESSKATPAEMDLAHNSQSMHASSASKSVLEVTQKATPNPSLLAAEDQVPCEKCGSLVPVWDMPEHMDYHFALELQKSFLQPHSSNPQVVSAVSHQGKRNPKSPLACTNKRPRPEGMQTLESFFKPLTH
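Pol eta at 10 nM preincubated with compounds 15 min at room temperature; reaction started with fluorescent substrate (50 nM final) and read kinetically at 0 and 10 min.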
L3MBTL1 inh-2 = qHTS Assay for the Inhibitors of L3MBTL1: Hit Validation; shares compounds with L3MBTL1 inh-1; L3MBTL1 methyl-lysine binding inhibition, biochemical qHTS; Potency, µM, usual class: inhibitors; 500 tested, 91% active; AID 540279, 2011; note: nearly all actives have a fitted effect of over 70% in size
L3MBTL1 ctr = qHTS Assay for the Inhibitors of L3MBTL1: Hit Validationin AlphaScreen Counterscreen; AID 602224, 2012; AlphaScreen counterscreen, signal inhibition; Potency, µM (top dose mostly 57.1 µM), for the others: top-dose activity change, negative = inhibition, hits mostly inhibitors; shares compounds with L3MBTL1 inh-1; 500 tested, under 10 active; note: 0% is about no effect
POLI cherry-pick = qHTS for Inhibitors of Polymerase Iota: Confirmatory Assay for Cherry-picked Compounds; Pol iota primer extension, TAMRA/BHQ fluorescence; AID 720496, 2013; shares compounds with Pol kappa inh; Potency, µM, actives largely listed as inhibitors; 1,500 tested, 77% active
Pol eta inh-2 = qHTS for Inhibitors of Polymerase Eta: Confirmatory Assay for Cherry-picked Compounds; 2,600 tested, 64% active; Pol eta primer extension, TAMRA/BHQ fluorescence, 10 min; shares compounds with Pol eta inh-1; Potency, µM, actives largely listed as inhibitors
Starred values were filed as active, the others as inactive; ! = not confirmed by another sample; [ ] = remark or other dose. Calls come from the whole dose curve; as a rule, active = well fitted curve in the direction sought with a large enough effect; inconclusive = small, poorly fitted or top-dose-only effect, or another doubt; inactive = no such curve, though single readings can be large; an effect the other way counts as inactive or inconclusive. Potency is the fitted concentration of half-maximal effect.

For COc1ccc(CN2C(=O)NC(=O)/C(=C\c3ccco3)C2=O)cc1 the results were POLB inh 13µM*, L3MBTL1 inh-1 7.9µM*, Pol kappa inh 25µM*, POLI inh inconclusive, Pol eta inh-1 8.9µM*, L3MBTL1 inh-2 2.7*, L3MBTL1 ctr -23%, POLI cherry-pick 27* and Pol eta inh-2 27*.
Screening CCc1ccc(N2C(=O)NC(=O)/C(=C/c3cccn3CCOc3ccc(C)cc3)C2=O)cc1 returned POLB inh 35%, L3MBTL1 inh-1 -17%, Pol kappa inh -15%, POLI inh inconclusive and Pol eta inh-1 inconclusive.
For CN(C)c1ccc(/C=C/C=C/c2sc3ccccc3[n+]2C)cc1 the results were POLB inh inconclusive, L3MBTL1 inh-1 inconclusive, Pol kappa inh -29%, POLI inh inconclusive and Pol eta inh-1 -31%.
`NC(=O)C1CCN(/C=C2\C(=O)NC(=O)N(Cc3ccco3)C2=O)CC1` gave POLB inh inconclusive, Pol kappa inh 79µM*, POLI inh 20µM* and Pol eta inh-1 18µM*.
For C=CCSC1=N/C(=C\c2cc(OC)c3c(c2)OCO3)C(=O)S1 the results were POLB inh 22µM*, L3MBTL1 inh-1 0%, Pol kappa inh -21%, POLI inh inconclusive and Pol eta inh-1 inconclusive.
O=C1NC(=O)N(Cc2ccc(F)cc2)C(=O)/C1=C\c1ccc([N+](=O)[O-])s1 was read as POLB inh inconclusive, Pol kappa inh 32µM*, POLI inh 14µM*, Pol eta inh-1 28µM*, POLI cherry-pick 42* and Pol eta inh-2 17*.
`CNCCc1ccc(O)c(O)c1` gave POLB inh 0%[57.1 µM], Pol kappa inh inconclusive, POLI inh 89µM* and Pol eta inh-1 -6%[57.1 µM].
Screening O=C1NC(=O)N(Cc2ccco2)C(=O)/C1=C/c1ccc(-c2cccc([N+](=O)[O-])c2)o1 returned POLB inh 18µM*, L3MBTL1 inh-1 28µM*, Pol kappa inh 22µM*, POLI inh 7.9µM*, Pol eta inh-1 8.9µM*, L3MBTL1 inh-2 3.4* and L3MBTL1 ctr -21%.
For O=C(c1ccc2nc(-c3ccco3)c(-c3ccco3)nc2c1)N1CCC2(CC1)OCCO2 the results were POLB inh 20µM*, L3MBTL1 inh-1 28µM*, Pol kappa inh inconclusive, POLI inh inconclusive, Pol eta inh-1 16µM*, L3MBTL1 inh-2 inconclusive and L3MBTL1 ctr -26%.
`Cc1ccc(NC(=O)C2CCN(C(=O)c3cnn(-c4ccccc4)c3-n3cccc3)CC2)cc1Cl` gave POLB inh inconclusive, Pol kappa inh -22%, POLI inh 7% and Pol eta inh-1 -16%.
Screening CC1=C(O)C(=O)[C@@H]2O[C@@H]2C1=O returned Pol kappa inh -4%[19.4 µM].
COC12C(COC(N)=O)C3=C(C(=O)C(C)=C(N)C3=O)N1CC1C2N1C (configuration not stated) was read as POLB inh -19%, Pol kappa inh -35%, POLI inh inconclusive, Pol eta inh-1 50µM* and POLI cherry-pick 38*.
Screening O=C(NCc1ccccc1)c1cccc(Nc2nc3ccccc3n3nnnc23)c1 returned POLB inh -11%, Pol kappa inh -3%, POLI inh inconclusive and Pol eta inh-1 -9%.
Screening O=C1NC(=O)N(c2cccc(Cl)c2)C(=O)/C1=C\c1ccc(Sc2nc3ccccc3[nH]2)o1 returned POLB inh 32µM*, L3MBTL1 inh-1 32µM*, Pol kappa inh 22µM*, POLI inh inconclusive, Pol eta inh-1 18µM*, L3MBTL1 inh-2 27*, L3MBTL1 ctr -8%, POLI cherry-pick 75* and Pol eta inh-2 27*.
Screening CC(C)N1C(=O)/C(=C/C=C/c2ccco2)C(=O)N(Cc2ccco2)C1=O returned POLB inh 22µM*, L3MBTL1 inh-1 32µM*, Pol kappa inh 22µM*, POLI inh inconclusive, Pol eta inh-1 2.5µM*, L3MBTL1 inh-2 4.7*, L3MBTL1 ctr -25%, POLI cherry-pick 19* and Pol eta inh-2 9.5*.
Screening Cc1occc1C(=O)Nc1ccccc1 returned Pol kappa inh 18%[60.1 µM].
C[C@H](CCC(=O)O)[C@H]1CC[C@@H]2[C@H]3CC[C@H]4C[C@H](O)CC[C@]4(C)[C@@H]3CC[C@@]21C was read as Pol kappa inh -12%[19.4 µM].
`COc1ccc(CN2C(=O)NC(=O)/C(=C/c3ccc([N+](=O)[O-])s3)C2=O)cc1` gave POLB inh 22µM*, L3MBTL1 inh-1 28µM*, Pol kappa inh 22µM*, POLI inh inconclusive, Pol eta inh-1 14µM*, POLI cherry-pick 24* and Pol eta inh-2 5.4*.
`CN1CCC2(CC1)NC(=O)C1=C(CN(C)CC1)N2` gave POLB inh 1%, L3MBTL1 inh-1 28µM*, Pol kappa inh 11%, POLI inh -2%, Pol eta inh-1 -5%, L3MBTL1 inh-2 inconclusive and L3MBTL1 ctr 0%.
Cc1cc(/C=C2\C(=O)NC(=O)N(c3cccc(F)c3)C2=O)c(C)n1-c1cc(C(=O)O)cc(C(=O)O)c1 was read as POLB inh 22µM*, L3MBTL1 inh-1 7.9µM*, Pol kappa inh 50µM*, POLI inh 16µM*, Pol eta inh-1 10µM*, L3MBTL1 inh-2 1.5*, L3MBTL1 ctr -10%, POLI cherry-pick inconclusive and Pol eta inh-2 21*.
